Reference: the supplement of paper PMC6555819

Key:
Assay in all cases: PBM binding z-score (relative to random genomic background probes); higher = stronger binding; sequences stand for … in GC…GCGATTGACAGCGTAGAATGAAGG
[1] = test system: PPARg:RXRa DBDmut IVT, anti-RXR (DBD mutation: RXRa K156A/R161A, NR concentration 270 nM, RXRa partner concentration 90 nM)
How it was run: (§1)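 Binding z-scores were set against random background probes. The data came from custom Agilent 4×180K protein-binding microarrays carrying double-stranded probes with 34-nt variable regions, incubated 1 h with ligand-free nuclear receptor dimers. Partner-specific antibodies detected binding, and scanned fluorescence was regression-normalized.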

[2] = test system: PPARg:RXRa IVT, anti-PPARg (NR concentration 270 nM, RXRa partner concentration 90 nM)
How it was run: as §1

[3] = test system: PPARg DBDmut:RXRa IVT, anti-PPARg (DBD mutation: PPARg1 K132A/R137A, NR concentration 270 nM, RXRa partner concentration 90 nM)
How it was run: as §1

[4] = test system: PPARg DBDmut IVT, anti-PPARg (DBD mutation: PPARg1 K132A/R137A, NR concentration 270 nM)
How it was run: as §1

[5] = test system: PPARg homodimer (NR concentration 180 nM)
How it was run: as §1

[6] = test system: PXR:RXRa (NR concentration 270 nM, RXRa partner concentration 90 nM)
How it was run: as §1

[7] = test system: PXR homodimer (NR concentration 270 nM)
How it was run: as §1

[8] = test system: RARa:RXR (NR concentration 270 nM, RXRa partner concentration 90 nM)
How it was run: as §1

[9] = test system: RARa homodimer (NR concentration 270 nM)
How it was run: as §1

[10] = test system: RARb:RXRa (NR concentration 270 nM, RXRa partner concentration 90 nM)
How it was run: as §1

Sequence | PBM binding z-score [1] | PBM binding z-score [2] | PBM binding z-score [3] | PBM binding z-score [4] | PBM binding z-score [5] | PBM binding z-score [6] | PBM binding z-score [7] | PBM binding z-score [8] | PBM binding z-score [9] | PBM binding z-score [10]
ATATGTAGGTTATCGGGTCAATCAGTTTGCGCAT | 7.94 | 7.57 | 3.15 | 2.14 | 2.33 | 3.64 | 3.23 | 4.04 | 1.3 | 2.86
TCTTGTAGATCAGCAAGTTAAGAAAGCTGGCCAA | 1.5 | 0.0775 | 0.0136 | -0.449 | -0.907 | -0.095 | -0.549 | -0.2 | -0.451 | -0.472
ATCTCTAGGTAAAGATAGTTCAGTGCATGCAAAT | 2.3 | 1.49 | 1.11 | 1.06 | 0.899 | 1.1 | 1.29 | 0.26 | 0.906 | 0.853
CGAACTAGGTCATTCACAGGACAGTGAATAGTAA | 8.25 | 8.21 | 1.5 | 0.729 | 1.48 | 1.77 | 0.314 | 2.2 | 0.779 | 3.72
CCTACTGGGCAAAGGTCATTGATCAGTCAAAGCA | 1.24 | 4.2 | -0.384 | -0.183 | 4.15 | 5.26 | 1.18 | 6.18 | 1.65 | 4.49
GCTATTAGCTGAAAGGGCAACCGAATGATTCTCG | 0.31 | 0.298 | -0.309 | -0.672 | 0.621 | 0.34 | -0.258 | 0.809 | -0.61 | 1.76
TCATATAGGTAAACAGCTGAAAGTCCGTAAGTTA | 3.93 | 2.25 | 1.07 | 0.733 | 0.646 | 0.928 | 0.555 | 1.19 | 0.977 | 0.471
CCTCGGAGGACAATAGGAGGTCAGAGCTGCCAGA | -0.0175 | 0.979 | -0.47 | -1.32 | 1.01 | 1.76 | 0.364 | 2.08 | -0.149 | 2.29
GCTGCTAGGTCAACTGATGCTCAGCTAAAGCTCG | 4.93 | 3.92 | -0.517 | -0.991 | 1.02 | 1.26 | -0.735 | 2.18 | -0.0559 | 4.27
TCTTGTAGATCAACAGGAGGTTAAGAAGGATCGA | 1.57 | 0.719 | 0.516 | 0.84 | -0.0308 | 0.778 | -0.0185 | 0.915 | -0.325 | 0.474
ACTGTTAGTTGACTTAGGGCAACCGATACGACGC | 0.0464 | 0.607 | 0.909 | 0.844 | 0.977 | 0.277 | 0.341 | 0.582 | 0.354 | 1.04
TGAATGATGTTATAAGATCAGGGAACGTTGCAAA | -1.12 | -0.0889 | 0.204 | 0.597 | -0.0286 | -0.22 | -0.193 | 0.123 | 0.481 | -0.32
ACAAGTTGGTCAGCTGAGGTCACACACAATTCGG | 1.87 | 2.89 | 0.789 | 1.03 | 2.69 | 5.44 | 2 | 4.44 | 1.01 | 3.65
AGTCCAAGTTCATCTAGGTAACGTAAGATATGCT | 0.673 | 2.16 | 1.06 | 0.824 | 1.01 | 3.95 | 5.64 | 1.67 | 0.0751 | 3.3
CCTACTGGGCCATCAGGACATTGATATCAACGTT | 3.58 | 3.83 | 0.0869 | 0.0679 | 0.687 | -0.0432 | -0.0909 | 0.486 | 0.102 | 0.235
CGAACTAGGTCATTGACAGGACAGTGAGTAGTAA | 8.17 | 8.32 | 0.587 | 2.61 | 1.63 | 1.38 | 0.241 | 2.09 | 0.277 | 3.6
TCAGATAGGTAAACAGGTGAAAGTCCGTAAGTTA | 2.93 | 2.15 | 0.778 | 0.465 | 0.969 | 0.684 | 0.401 | 1.05 | 1.15 | 0.891
ATACCAAGGCGATCGTGAGGTCGTTGATACTAAC | -0.138 | -0.0368 | -0.877 | -0.313 | -0.138 | 1.3 | 0.728 | 1.12 | 0.128 | 0.341
CGTCCAAGGTCAATGCTATGTCAGTGAAAGCATT | 2.87 | 3.43 | -0.154 | 0.266 | 2.06 | 3.61 | 0.424 | 3.88 | 0.262 | 5.07
ATCTCTCGGTAAGACTCAGTTCAGTGAAGAACGC | 0.0945 | 0.262 | 0.647 | 0.946 | 1.35 | 1.2 | 1.82 | 0.858 | 1.21 | 0.565
AGTCAAAGTTCACTAGGTAACGCAAGATTCAGCT | 3.01 | 4.84 | 0.915 | 1.01 | 2.5 | 3.77 | 2.6 | 3.32 | 1.39 | 4.93
CCGACTGGGGCAGAAAGGTTACCATTCCATCCGG | 1.94 | 1.83 | -1 | -1.28 | 0.284 | 0.744 | -0.202 | 1.33 | 0.0232 | 1.52
CGTCCAAGGTCAGAGAGGTCCGTGAATGCCGAGT | 2.12 | 2.18 | -0.282 | -0.705 | 1.61 | 3.03 | 1.11 | 2.98 | 0.291 | 4.67
TCAAGTAGGTTAGGGGCATTCAGAATGGCGTCGA | 4.59 | 3.94 | 0.0234 | 0.234 | 1.35 | 1 | 0.86 | 0.878 | 0.676 | 1.51
TCATATAGGTAACCAGGTGAAAGTCCGTAAGTTA | 5.2 | 5.99 | 0.0685 | 0.802 | 1.14 | 0.852 | 0.506 | 1.06 | 0.583 | 1
